Assay outcomes (PubChem BioAssay)
D2 ag-1: agonists of human D2 dopamine receptor (beta-arrestin). P14416. DiscoveRx PathHunter D2 beta-arrestin, luminescence, 90 min; 100% = 57 uM dopamine signal. activation, % (no concentration beside the values). hit rate 0.084% among 360,000. AID 624465; in the data active means activation above about 40%; inconclusive means between about 15% and that limit
Target sequence (P14416 whole entry, looked up): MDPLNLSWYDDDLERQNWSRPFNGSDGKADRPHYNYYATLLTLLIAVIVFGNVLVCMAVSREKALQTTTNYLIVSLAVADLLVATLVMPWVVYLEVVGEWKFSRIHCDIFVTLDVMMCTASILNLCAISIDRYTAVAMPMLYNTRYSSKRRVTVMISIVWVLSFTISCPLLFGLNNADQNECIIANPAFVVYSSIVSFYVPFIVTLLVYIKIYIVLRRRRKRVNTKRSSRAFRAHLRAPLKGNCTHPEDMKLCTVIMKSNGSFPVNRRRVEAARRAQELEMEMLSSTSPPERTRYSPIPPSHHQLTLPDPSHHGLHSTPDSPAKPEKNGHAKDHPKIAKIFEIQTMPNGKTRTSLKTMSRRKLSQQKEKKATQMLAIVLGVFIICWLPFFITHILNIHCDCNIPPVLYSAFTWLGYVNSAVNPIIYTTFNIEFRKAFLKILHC
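Agonist mode: compounds alone added to overnight-plated D2 PathHunter cells for 90 min at 37 C, with 57 uM final dopamine (EC100) defining full response. Beta-arrestin recruitment detected by chemiluminescent reagent, read after 1 h at ambient temperature.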
D2 PAM-1: D2 dopamine receptor (human) potentiation. AID 485347. HEK293 T-REx D2, calcium flux, EC20 dopamine potentiation. hit rate 0.34% among 340,000. potentiation, % at 10 µM. P14416;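 active means potentiation over 3 SD above the plate norm, cut at about 30% in these data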; further: 0% is about no effect
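Potentiation of an EC20 dopamine calcium response measured kinetically over 180 s, after a preceding 180 s compound-only read flagging agonists. Cells: inducible Hek293 Trex D2 line, 4000/well, cultured overnight at 30 C before dye loading.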
D2 antagonist: antagonists of human D2 dopamine receptor | P14416 | HEK293 TREx D2 cells, calcium flux, dopamine EC80 | inhibition, % at 10 µM | hit rate 2% among 340,000 | AID 485344; in the data active means inhibition above about 30%; inactive means below that, where a call was filed; further: 0% is about no effect
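Read-out: kinetic calcium fluorescence (1 cycle/s) in inducible HEK293 T-REx D2 cells after an EC80 dopamine addition that followed 180 s compound preincubation. Loss of the dopamine response indicates antagonism.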
D2 PAM-2: potentiates the human D2 dopamine receptor allosterically; P14416; DiscoveRx D2 beta-arrestin cells, luminescence, 90 min; 100% = 57 uM dopamine signal; potentiation, % (concentration not given with the values); hit rate 0.23% among 360,000; AID 624464; in the data active means potentiation above about 50%; inconclusive means mostly about 30% to 49%
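D2 cells co-treated with compound plus 50 nM dopamine (EC20) for 90 min at 37 deg C to detect potentiation. Beta-arrestin recruitment was read as enzyme-fragment luminescence after 1 h at ambient temperature. Full response was set by 57 uM dopamine.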
D2 ag-2: activates the human D2 dopamine receptor; P14416; HEK293 T-REx D2 cells, calcium flux agonist mode; activation, % at 2 µM; hit rate 0.53% among 340,000;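 active means activation over 3 SD above normal in the single-dose calcium agonist read, cut at about 30% in these data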; further: 0% is about no effect
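HEK293 Trex D2 cells, tetracycline-induced, o/n 30 C 5% CO2; no-wash Ca dye, RT 30–90 min; 10-cycle baseline, 23 nl cpd added, kinetic Ca read 180 s; agonist hits = positive Ca response.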
The depositor's hits bear a star; u = inconclusive; x = no result shown. An excerpt weighted towards active compounds, which were near 2.4% of everything screened.

SMILES	D2 ag-1	D2 PAM-1	D2 antagonist	D2 PAM-2	D2 ag-2
CCN(CC)c1ccc2c(c1)oc(=O)c1c(Cl)cc(=O)oc12	-5	-5	51*	-33	48*
FC(F)(F)c1ccccc1NC(=S)N1CCCC1	-3	-1	8	-4	0
O=C(CN1C(=O)CC(c2ccco2)Sc2ccccc21)Nc1cccc(C(F)(F)F)c1 (centres undefined)	x	24	x	x	0
O=C(NCCCN1CCN(c2cccc(Cl)c2)CC1)C1(S(=O)(=O)c2ccc(Cl)cc2)CC1	0	-18	35*	-38	15
COC(=O)Cn1c(CN2CCN(c3ccc(F)cc3)CC2)nc2c1c(=O)n(C)c(=O)n2C	-2	-30	30*	-7	0
Cc1ccc(NC(=O)Cn2nc(C(F)(F)F)c3c2CCC3)cc1C	x	4	x	x	-1
O=C1C(NS(=O)(=O)c2cccs2)=C(N2CCN(Cc3ccccc3)CC2)C(=O)c2ccccc21	7	-23	39*	-18	-1
COc1cccc(CNC(=O)c2ccc3nc(-c4ccc(F)cc4)c(-c4ccc(F)cc4)nc3c2)c1	x	x	x	x	0
Cc1cc(C)cc(NC(=O)C2CCN(c3cnccn3)CC2)c1	-8	-38	33*	-5	-1
O=C(O)CCCC(=O)Nc1ccc(N2CCCC2)cc1	5	1	-3	69*	0
COc1cccc2cc(C(C)OC(=O)Nc3ccc(C)cc3)oc12 (centres undefined)	3	-8	32*	-21	1
CC(=O)Nc1ccc(C2=NNC(=Nc3ccc(S(=O)(=O)N4CCOCC4)cc3)SC2)cc1	7	-6	43*	-6	-1
NC1=NC2(CCN(Cc3ccccc3)CC2)n2c(nc3ccccc32)N1	-2	-32	43*	-16	-1
CCCC(=O)Nc1nnc(SCc2cc(=O)c3ccc(C)cc3[nH]2)s1	x	-5	x	x	-1
COCCCn1c(N)c(-c2nc3ccccc3n2C)c2nc3ccccc3nc21	0	-10	14	-4	39*
Cc1cccc(C(=O)Nc2cccc(C(=O)OCc3cc(=O)n4nc(C5CC5)sc4n3)c2)c1	x	-2	x	x	0
CC(=O)Oc1ccc(C(=O)Nc2ccc(S(=O)(=O)NCC3CCCO3)cc2)cc1 (centres undefined)	0	x	-11	-8	0
CCOC(=O)CCn1c(=O)c2cccn2c2cccnc21	x	-10	x	x	0
CCCCN(C(=O)c1ccc(C#N)cc1)c1c(N)n(CCC)c(=O)[nH]c1=O	-3	-3	42*	-5	-2
CN1CCN(C(=O)C2CCN(c3ncnc4c3nc3n4CCCCC3)CC2)CC1	-1	7	-2	-8	0
CCOC(=O)CNC(=O)c1sc(NC(=O)/C=C/c2ccccc2)nc1C	0	-12	34*	-4	0
Cc1c(Cl)c([N+](=O)[O-])nn1CC(=O)NCc1cccnc1	3	-2	39*	0	0
CC(Oc1ccccc1)C(=O)N1CCN(Cc2cc(=O)n3nc(-c4ccccc4Cl)sc3n2)CC1 (centres undefined)	x	-12	x	x	1
O=C(CCNC(=O)c1ccco1)Nc1ccc(OC(F)F)cc1	0	1	-11	8	0
O=C(NNC(=S)NCc1ccco1)c1ccc(Cl)s1	-3	3	33*	10	0
SMILES	D2 ag-1	D2 PAM-1	D2 antagonist	D2 PAM-2	D2 ag-2
CCOc1cc(N2CCOCC2)c(OCC)cc1NC(=O)C1=COCCO1	-5	5	39*	-3	1
O=C1CC(c2ccc(OCCCCCOc3ccc(C4CC(=O)NC4=O)cc3)cc2)C(=O)N1 (centres undefined)	9	5	37*	8	0
CN(C)CCN1C(=O)C(=O)/C(=C(/O)c2ccc(OCc3ccccc3)cc2)C1c1ccncc1 (centres undefined)	0	3	42*	-1	1
Cc1ccc(C(=O)N/N=C\c2cc3c(cc2Br)OCO3)s1	-3	-31	66*	-10	-1
CC(C)c1ccccc1OCCCN1CCCC1	5	-14	65*	-7	0
O=C(N/N=C/C(Br)=C\c1ccccc1)c1ccc2nc[nH]c2c1	-3	9	34*	-9	1
CCOc1ccc(CN2CCCC(CO)(Cc3ccc(F)cc3)C2)cc1 (centres undefined)	-1	-18	68*	-21	0
Cc1ccc2c(C)c(C(=O)Nc3c(C)n(C)n(-c4ccccc4)c3=O)oc2c1C	45*	7	-7	26	14
COc1ccc(CCNC(=O)CSC2=NS(=O)(=O)c3ccccc3N2)cc1OC	0	3	-3	-17	0
CCn1ncc(/C=C2/SC(=S)NC2=O)c1C	-2	-12	12	-13	33*
O=C1Cc2ccccc2Sc2cc(OCCCN3CCCCC3)ccc21	-7	-31	-6	-34	2
COC(=O)c1cccc(Nc2nn3c(=O)c4cc5c(cc4nc3s2)OCO5)c1	x	3	x	x	0
Cc1nnc(C)c2c(C)n(-c3ccc4ncccc4c3)c(C)c12	2	1	32*	-3	0
Cc1ccc(CNC(=O)c2oc3c(c2C)-c2nn(Cc4ccc(Cl)cc4)cc2CC3)cc1	x	-11	x	x	1
Cc1nc2nc(NCc3ccccc3Cl)[nH]n2c(=O)c1Cc1ccccc1	x	4	x	x	-1
CCOC(=O)c1c(NC(=O)CC)sc2c1CCN(Cc1ccccc1)C2	-6	5	-13	-17	8
COCCNC(=O)CN(c1cc(Cl)ccc1OC)S(=O)(=O)c1ccc(C)c([N+](=O)[O-])c1	-4	-4	59*	-6	0
CC(C)CSc1nnc2c3ccccc3n(C)c2n1	-9	2	x	-11	x
N#Cc1ccccc1NC(=O)CN1CCN(c2ccccn2)CC1	8	-4	-2	-1	10
N#CCCN(C(=O)COC(=O)c1cccc(S(=O)(=O)N2CCCC2)c1)c1ccc(F)cc1	-1	-1	-4	-15	1
COc1ccc(CCNC(=O)c2c(C)oc3ncnc(N4CCOCC4)c23)c(OC)c1	x	-1	x	x	x
CC1=CC(=O)c2ccccc2C1=O	3	5	-23	22	-1
